Results taken from PubChem BioAssay (EPA / NIEHS).
Inconclusive results are not listed. Activity calls are given as the source filed them. How the source made its calls: active means hit-call score of the fitted dose curve at least 0.9, where 1 is the maximum; inconclusive means response in the unintended direction; inactive means score below 0.9.

experiment: ACEA_ER_AUC_viability: ACEA Biosciences xCELLigence Real-Time Cell Analysis on Estrogen Receptor Agonism for Viability (AID 2283782);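 further: continuous compound exposure with impedance area under curve over 80 h; hit means loss of impedance signal meaning reduced cell growth or viability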
Outline: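 T-47D; phenol red-free RPMI1640 + 10% CS-FBS; 8 conc., 1:4 serial, max 100 uM final, ≤0.5% DMSO; n = 2; continuous exposure; impedance monitored to 80 h post-dose; AUC vs DMSO.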

Structure (SMILES)	outcome	AC50
Nc1ccccc1N	inactive	–
CCOc1ccc2c(c1)C(C)=CC(C)(C)N2	inactive	–
Nc1nc(N)c2nc(CNc3ccc(C(=O)N[C@@H](CCC(=O)O)C(=O)O)cc3)cnc2n1	–	40.1 µM (active)
CCCCC(CC)COC(=O)CC(C(=O)OCC(CC)CCCC)S(=O)(=O)O (configuration not stated)	–	67.3 µM (active)
Cc1ccc(C)c(O)c1C	inactive	–
CNC(=O)[C@H]1O[C@@H](n2cnc3c(NCc4cc(Cl)ccc4OCc4cc(C)no4)ncnc32)[C@H](O)[C@@H]1N	inactive	–
COc1ccc(C)cc1N	inactive	–
Cc1cc(=O)[nH]c(=S)[nH]1	inactive	–
Cc1oc(-c2ccccc2)nc1CCOc1cccc2c1ccn2CCC(=O)O	inactive	–
CCNc1cccc(C)c1	inactive	–
CN[C@H]1CC[C@@H](c2ccc(Cl)c(Cl)c2)c2ccc(S(N)(=O)=O)cc21	–	10.9 µM (active)
CC1=C(/C=C/C(C)=C/C=C/C(C)=C/CO)C(C)(C)CCC1	inactive	–
